Measured values from PubChem BioAssay (NCI).
About 83,000 compounds went through this panel and 20% of them were active in at least one assay; those are over-represented in the sample as a whole.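 Single-dose data. Exposure time 48 hours. Values below 10 considered active.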 A number with no mark means an inactive call. Active and inactive are the calls of the source.

Experiments:
Assay in all cases: NCI-60 one-dose screen, 48 h (100 = growth as untreated, 0 = no growth, -100 = all killed)
Conditions in all cases: 10 µM unless noted
T-47D breast = tested on: T-47D breast
BT-549 breast = tested on: BT-549 breast
MDA-MB-435 melanoma = tested on: MDA-MB-435 melanoma
SW-620 colon = tested on: SW-620 colon
HCT-116 colon = tested on: HCT-116 colon
HCC-2998 colon = tested on: HCC-2998 colon
KM12 colon = tested on: KM12 colon
MCF7 breast = tested on: MCF7 breast

SMILES | growth (T-47D breast) | growth (BT-549 breast) | growth (MDA-MB-435 melanoma) | growth (SW-620 colon) | growth (HCT-116 colon) | growth (HCC-2998 colon) | growth (KM12 colon) | growth (MCF7 breast)
CN(C)[C@@H]1C(=O)C(C(=O)NCc2nc3[nH]cnc(=S)c3[nH]2)=C(O)[C@@]2(O)C(=O)C3=C(O)c4c(O)cccc4[C@@](C)(O)[C@H]3C[C@@H]12 | 40.4% | 54% | 33.8% | 73.8% | 33.8% | 16.3% | 68.5% | –
COc1cc2nc(N3CCCC3)nc(NCCc3ccccc3)c2cc1OC | 80.8% | 82.6% | 91.5% | 0.907% (active) | 2.87% (active) | 70.6% | 96.3% | –
O=C(C(=O)c1ccc2c(c1)OCO2)c1ccc2c(c1)OCO2 | 113% | – | 114% | 90.6% | 101% | 114% | 98.1% | 102%
COc1ccc(-c2nc3ccc(-c4nc5ccc(N6CCN(c7ccncc7)CC6)cc5[nH]4)cc3[nH]2)cc1OC | 6.91% (active) | – | 31.4% | 35.6% | 17.8% | 34.9% | 92.8% | 12.3%
N#CN1CC[C@H](C(=O)Nc2cc3cc(C(N)=O)ccc3cn2)C1 | -21.6% (active) | – | 3.57% (active) | 6.39% (active) | 1.69% (active) | -1.56% (active) | 1.65% (active) | 6.05% (active)
O=C(N=Nc1c(O)[nH]c2ccccc12)c1cc(-c2ccccc2)on1 | 97.6% | 109% | 110% | 97.8% | 99.7% | 111% | 101% | –
CCOc1cc2ncc(C#N)c(Nc3ccc(OCc4cccc(F)c4)c(Cl)c3)c2cc1NC(=O)CCCCC1CCSS1 (configuration not stated) | 64.4% | – | 99% | 99.4% | 75.6% | 105% | 82.8% | 58.8%
CCOC(=O)C(C)(C#N)C1C=CCCC1 (configuration not stated) | 84.5% | – | 100% | 91.2% | 93.2% | 43.5% | 90.5% | 92.7%
Cc1cc(N2CCCCCC2)nc(NC2CCCC(Nc3ccnc4cc(Cl)ccc34)C2)n1 (configuration not stated) | -50.3% (active) | -85.1% (active) | -87.7% (active) | -76.9% (active) | -95.9% (active) | -80.3% (active) | -75.5% (active) | –
Cc1ccc(/C=C2\SC(=S)N(CC(=O)NCCCN3CCOCC3)C2=O)cc1 | 90.4% | 102% | 99.4% | 103% | 100% | 102% | 105% | –
CC(C)c1c(C(=O)c2ccccc2)c(-c2ccccc2)c(-c2ccc(F)cc2)n1CC[C@@H](O)C[C@@H](O)CC(=O)O | 91.4% | 70.2% | 68.9% | 76.2% | 47.4% | 85.6% | 91% | –
Cc1ccc(OC(=O)c2ccc(Cl)cc2)cc1 | 103% | – | 99.1% | 87.3% | 57.9% | 95.3% | 104% | 102%
Cc1nn(-c2cc(=O)[nH]c3ccc(Cl)cc23)c(N)c1C#N | 97.1% | – | 103% | 98.7% | 101% | 102% | 104% | 92.3%
Clc1ccc2c(NCCCCNc3nc(N4CCOCC4)nc4ccccc34)ccnc2c1 | 8.21% (active) | 107% | 14.1% | 14.9% | -7.74% (active) | 58.3% | 33.4% | –
CC(=O)O[C@H]1[C@@H]2OC(=O)C(CSc3ccccc3)[C@@H]2C[C@H]2O[C@]2(C)CC/C=C(\C)CCC[C@@H]1C (some centres not stated) | 38.3% | – | 25.8% | -20.7% (active) | -36.7% (active) | 80.7% | 51.5% | 10.6%
COc1cccc(/C=C2\SC(=Nc3ccc(NC(C)=O)cc3)NC2=O)c1OC | – | 97.8% | 52.1% | 92% | 98% | 101% | 89.4% | 92.6%
